Test results published in PubChem BioAssay.
Calls of active or inactive are those of the source.

Legend:
Albumin (Bos taurus) = Albumin (Bos taurus) (UniProt P02769); experiment: bovine serum albumin binders on microarray, profiling panel, artefact control for SMM control protein annotation, biochemical, small-molecule microarray, Alexa647 label, 635/667 nm fluorescence (AID 1118); settings: BSA-A647 binding, fluorescence 635 nm, higher = more signal;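 further: score merges 667 nm emission intensity and signal-to-noise per printed compound spot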
[1] = small-molecule microarray binders of probe aXIP, primary screen, biochemical, NeuroSMM set, 635/667 nm fluorescence (AID 1119); settings: higher = more signal, called active from +8 up or from −8 down;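 further: probe is the protein aXip251-270 applied at 1 µg/mL to compound-printed slides; binding of probe to printed compounds measured as 667 nm fluorescence plus signal to noise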
[2] = small-molecule binders of probe aNOTCH3, primary screen, biochemical, small-molecule microarray, 635/667 nm fluorescence (AID 1120); settings: higher = more signal;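 further: probe is a biotin-tagged antibody raised against NOTCH3 rather than NOTCH3 protein; score merges spot fluorescence near 667 nm with spot signal to noise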
[3] = small-molecule binders of probe aNOTCH2, primary screen, biochemical, small-molecule microarray, 635/667 nm fluorescence (AID 1121); settings: higher = more signal;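 further: score merges feature fluorescence read at 667 nm with its signal to noise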
[4] = target: Carbonic anhydrase 2 (Homo sapiens) (UniProt P00918); experiment: CAII small-molecule binders, profiling panel, biochemical, small-molecule microarray, Alexa647-labelled CAII (AID 1122); settings: CAII-A647 binding fluorescence, higher = more signal
[5] = COS7 lysate on small-molecule microarray, probe aHis, 635 nm (AID 1123); settings: COS7 cell lysate, fluorescence, higher = more signal;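 further: z-score combines 667nm fluorescence intensity with signal-to-noise per printed compound spot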
[6] = compound binding in COS7 lysate, probe aLAP1, primary screen, cell lysate, small-molecule microarray (AID 1124); settings: probe aLAP1, fluorescence, higher = more signal;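 further: lysate comes from COS7 cells expressing LAP1 and is applied at 0.3 µg/mL; score merges spot fluorescence near 667 nm with signal-to-noise over triplicate slides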
Sam68 (KHDRBS1) = experiment: Sam68 small-molecule binders, primary screen, biochemical, small-molecule microarray, 635 nm fluorescence (AID 1125); settings: small-molecule microarray binding, higher = more signal;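 further: score merges 667 nm channel intensity with signal to noise over triplicate slides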
[7] = system: Chordin-like protein 2 (CHRDL2); experiment: CHRDL2 small-molecule binders, primary screen, biochemical, small-molecule microarray, 635 nm fluorescence (AID 1126); settings: small-molecule microarray binding, fluorescence 635 nm; higher = more signal;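 further: printed compound slides probed with Chrdl2 protein at 4 µg/mL for 1 h at 4 C; score merges 667 nm emission intensity with signal to noise over three replicate slides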
[8] = target: Concanavalin-A (Canavalia ensiformis) (UniProt P02866); experiment: ConA small-molecule binders, primary screen, artefact control for SMM control protein annotation, biochemical, small-molecule microarray, Alexa647 label, 635 nm (AID 1127); settings: ConA-A647 binding fluorescence, higher = more signal;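 further: z combines 667 nm emission intensity with signal-to-noise across three replicate slides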
[9] = anti-His antibody binders, primary screen, artefact control for SMM control protein annotation, biochemical, small-molecule microarray, 635 nm fluorescence (AID 1128); settings: anti-His Alexa647 antibody binding, higher = more signal;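 further: score merges feature fluorescence with signal-to-noise for each printed compound spot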
[10] = system: Human papillomavirus type 1a E7 protein (residues 1-88); experiment: HPV1a E7 small-molecule binders, primary screen, biochemical, small-molecule microarray, residues 1-88, 635 nm (AID 1129); settings: small-molecule microarray binding, fluorescence 635 nm; higher = more signal
[11] = target: Focal adhesion kinase 1 (Homo sapiens) (UniProt Q05397); experiment: small-molecule microarray binders of FAK, primary screen, biochemical, 635/667 nm fluorescence, BSA, DTT (AID 1130); settings: PTK2 binding, 635 nm fluorescence, higher = more signal;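 further: composite of spot emission at 667 nm and signal to noise over triplicate slides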
[12] = system: Fibrinogen (Alexa647-labelled); experiment: fibrinogen binders on compound microarrays, profiling panel, artefact control for SMM control-protein annotation, biochemical, small-molecule microarray, 635/667 nm fluorescence (AID 1131); settings: fibrinogen-A647 binding fluorescence, higher = more signal;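 further: z-score merges 667 nm fluorescence with per-spot signal-to-noise over triplicate slides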
[13] = target: Follistatin (Homo sapiens) (UniProt P19883); experiment: follistatin binders on small-molecule microarrays, primary screen, biochemical, small-molecule microarray, 635/667 nm fluorescence (AID 1132); settings: FST binding, 635 nm fluorescence, higher = more signal
[14] = target: Fibroblast growth factor 2 (Homo sapiens) (UniProt P09038); experiment: FGF2 binders on small-molecule microarrays, primary screen, biochemical, small-molecule microarray, 635/667 nm fluorescence (AID 1133); settings: small-molecule microarray binding, FGF2, fluorescence 635/667; higher = more signal
[15] = mitochondrial membrane potential change in A549 cells, profiling panel, cell-based, JC-1 fluorescence, basal, 24 h, 100 nL (AID 1138); settings: higher = more signal;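 further: A549 lung adenocarcinoma cells under basal conditions with no added stimulus; test concentration not given here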
Lefty1 = Lefty1 binders on small-molecule microarrays, primary screen, biochemical, small-molecule microarray, 635/667 nm fluorescence (AID 1139); settings: small-molecule microarray binding, fluorescence 635/667; higher = more signal
[16] = system: wheat germ agglutinin (Triticum aestivum), Alexa647-labelled; experiment: wheat germ agglutinin binders on compound microarrays, profiling panel, artefact control for SMM control-protein annotation, biochemical, small-molecule microarray, 635/667 nm fluorescence (AID 1140); settings: WGA-A647 binding, 635 nm fluorescence, higher = more signal;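 further: score merges 667 nm feature emission with signal to noise over triplicate slides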
[17] = target: Luciferin 4-monooxygenase (Photinus pyralis) (UniProt P08659); experiment: firefly luciferase enzyme inhibitors, primary screen, biochemical, luminescence, purified enzyme, 2006 set (AID 1141); settings: SteadyGlo luminescence, 30 min, higher = more signal, called active from +8 up or from −8 down;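 further: cell-free assay with purified firefly luciferase at 100 ng per well in PBS; test concentration not given here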
Sequence of Luciferin 4-monooxygenase (Photinus pyralis) (P08659 whole entry, looked up): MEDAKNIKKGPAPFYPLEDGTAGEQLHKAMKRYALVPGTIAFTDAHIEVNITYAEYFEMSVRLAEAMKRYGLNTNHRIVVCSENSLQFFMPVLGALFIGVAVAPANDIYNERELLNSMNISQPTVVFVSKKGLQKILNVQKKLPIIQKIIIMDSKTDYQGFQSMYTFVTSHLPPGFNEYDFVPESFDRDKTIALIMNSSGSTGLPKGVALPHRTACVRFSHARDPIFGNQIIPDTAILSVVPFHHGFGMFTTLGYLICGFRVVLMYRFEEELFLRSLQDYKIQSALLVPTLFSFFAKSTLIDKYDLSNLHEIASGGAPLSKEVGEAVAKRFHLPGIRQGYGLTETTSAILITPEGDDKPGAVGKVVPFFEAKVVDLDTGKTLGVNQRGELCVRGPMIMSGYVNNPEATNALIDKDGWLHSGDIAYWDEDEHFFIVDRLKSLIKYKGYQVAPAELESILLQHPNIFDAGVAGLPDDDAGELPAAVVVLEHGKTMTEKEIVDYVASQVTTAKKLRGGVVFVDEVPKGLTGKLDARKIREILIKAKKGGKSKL

Sequence of Focal adhesion kinase 1 (Homo sapiens) (Q05397 whole entry, looked up): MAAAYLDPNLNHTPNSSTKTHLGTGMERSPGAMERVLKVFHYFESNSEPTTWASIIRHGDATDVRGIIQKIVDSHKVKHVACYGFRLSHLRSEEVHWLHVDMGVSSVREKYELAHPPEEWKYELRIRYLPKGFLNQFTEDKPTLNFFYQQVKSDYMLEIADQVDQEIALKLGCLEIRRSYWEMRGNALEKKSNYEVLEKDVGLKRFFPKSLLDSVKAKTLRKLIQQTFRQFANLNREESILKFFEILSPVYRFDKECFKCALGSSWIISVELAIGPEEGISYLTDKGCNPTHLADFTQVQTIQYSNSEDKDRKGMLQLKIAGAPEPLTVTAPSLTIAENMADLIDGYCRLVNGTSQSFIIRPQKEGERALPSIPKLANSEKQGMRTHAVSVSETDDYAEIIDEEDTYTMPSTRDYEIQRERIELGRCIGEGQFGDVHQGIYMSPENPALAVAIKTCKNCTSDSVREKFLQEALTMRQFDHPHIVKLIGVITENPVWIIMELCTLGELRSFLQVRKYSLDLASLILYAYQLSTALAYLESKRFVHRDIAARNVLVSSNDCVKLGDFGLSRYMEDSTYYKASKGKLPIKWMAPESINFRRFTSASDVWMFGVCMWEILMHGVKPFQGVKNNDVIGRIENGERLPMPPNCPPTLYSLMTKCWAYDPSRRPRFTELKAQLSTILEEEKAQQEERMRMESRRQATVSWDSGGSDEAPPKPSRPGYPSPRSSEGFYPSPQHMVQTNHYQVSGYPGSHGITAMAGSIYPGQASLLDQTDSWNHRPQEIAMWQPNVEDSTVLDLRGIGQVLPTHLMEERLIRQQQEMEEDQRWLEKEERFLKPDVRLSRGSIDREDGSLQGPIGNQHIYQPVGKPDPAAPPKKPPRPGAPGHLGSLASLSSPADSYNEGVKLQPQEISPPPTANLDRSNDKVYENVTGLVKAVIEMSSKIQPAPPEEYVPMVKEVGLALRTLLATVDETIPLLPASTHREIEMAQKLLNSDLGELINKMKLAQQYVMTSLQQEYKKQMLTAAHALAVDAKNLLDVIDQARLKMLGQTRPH
Sequence of Fibroblast growth factor 2 (Homo sapiens) (P09038 whole entry, looked up): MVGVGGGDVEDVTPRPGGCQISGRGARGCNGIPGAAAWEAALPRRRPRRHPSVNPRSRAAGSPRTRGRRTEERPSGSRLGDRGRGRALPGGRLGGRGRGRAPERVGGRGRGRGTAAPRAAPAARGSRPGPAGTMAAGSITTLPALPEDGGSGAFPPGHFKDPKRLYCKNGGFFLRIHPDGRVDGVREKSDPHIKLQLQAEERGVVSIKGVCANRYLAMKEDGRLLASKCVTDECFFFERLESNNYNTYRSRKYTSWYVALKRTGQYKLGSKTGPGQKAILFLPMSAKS
Sequence of Albumin (Bos taurus) (P02769 whole entry, looked up): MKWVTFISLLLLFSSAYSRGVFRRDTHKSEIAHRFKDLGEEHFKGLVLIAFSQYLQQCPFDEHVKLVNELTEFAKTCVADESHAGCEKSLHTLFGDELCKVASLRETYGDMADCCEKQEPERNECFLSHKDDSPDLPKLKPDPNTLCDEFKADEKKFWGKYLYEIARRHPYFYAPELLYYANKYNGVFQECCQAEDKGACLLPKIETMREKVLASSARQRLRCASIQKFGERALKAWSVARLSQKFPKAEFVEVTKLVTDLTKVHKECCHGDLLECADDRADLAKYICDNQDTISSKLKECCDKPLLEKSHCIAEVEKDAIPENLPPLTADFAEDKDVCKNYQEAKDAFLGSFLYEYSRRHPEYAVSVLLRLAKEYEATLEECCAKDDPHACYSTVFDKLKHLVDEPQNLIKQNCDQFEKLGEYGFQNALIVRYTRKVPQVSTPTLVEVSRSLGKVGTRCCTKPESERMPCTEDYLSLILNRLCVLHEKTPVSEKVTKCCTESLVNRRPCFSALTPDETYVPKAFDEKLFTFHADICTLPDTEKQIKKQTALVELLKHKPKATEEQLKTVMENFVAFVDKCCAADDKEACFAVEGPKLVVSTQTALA
Sequence of Concanavalin-A (Canavalia ensiformis) (P02866 whole entry, looked up): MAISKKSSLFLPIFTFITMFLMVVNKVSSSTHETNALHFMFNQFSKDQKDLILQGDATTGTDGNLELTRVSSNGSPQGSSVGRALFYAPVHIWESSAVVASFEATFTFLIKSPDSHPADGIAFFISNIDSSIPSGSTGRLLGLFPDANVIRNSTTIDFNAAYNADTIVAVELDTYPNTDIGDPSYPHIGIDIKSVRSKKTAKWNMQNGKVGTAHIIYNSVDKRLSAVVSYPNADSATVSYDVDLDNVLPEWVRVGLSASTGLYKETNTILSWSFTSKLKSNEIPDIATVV
Sequence of Follistatin (Homo sapiens) (P19883 whole entry, looked up): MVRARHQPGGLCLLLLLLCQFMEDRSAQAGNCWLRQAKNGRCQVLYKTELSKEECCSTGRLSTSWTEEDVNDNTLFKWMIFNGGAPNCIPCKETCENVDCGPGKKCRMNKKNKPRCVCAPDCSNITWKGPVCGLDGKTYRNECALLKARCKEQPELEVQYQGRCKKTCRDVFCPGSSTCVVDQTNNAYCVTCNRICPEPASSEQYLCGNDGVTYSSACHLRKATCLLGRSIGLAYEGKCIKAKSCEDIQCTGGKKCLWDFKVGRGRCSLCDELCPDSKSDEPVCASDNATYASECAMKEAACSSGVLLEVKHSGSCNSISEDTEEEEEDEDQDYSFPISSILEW

SMILES | composite z-score (Albumin (Bos taurus)) | composite Z-score [1] | composite z-score [2] | composite z-score [3] | composite z-score [4] | composite z-score [5] | composite z-score [6] | composite z-score (Sam68 (KHDRBS1)) | composite z-score [7] | composite z-score [8] | composite z-score [9] | composite z-score [10] | composite z-score [11] | composite z-score [12] | composite z-score [13] | composite z-score [14] | z-score [15] | composite z-score (Lefty1) | composite z-score [16] | z-score [17]
COC(=O)c1c2oc(c1C(=O)OC)C(=O)NC1(CCCCC1)c1cn(nn1)C[C@H](Cc1ccccc1)NC(=O)N[C@H](CO)CC2 | 0.692 | 0.992 (inactive) | -0.207 | -0.167 | 0.269 | 1.75 | -0.0871 | 0.789 | 0.296 | 0.91 | 0.842 | 0.494 | 0.244 | 0.94 | 0.437 | 0.0141 | 0.304 | 0.609 | 0.831 | 0.893 (inactive)
CCOC(=O)C1=CC[C@H]2C(=O)N(c3ccccc3)C(=O)[C@@H]12 | 0.916 | 1.58 (inactive) | 0.0893 | -0.046 | 0.848 | 2.7 | 0.786 | 1.31 | 0.613 | 1.05 | 2.18 | 1.32 | 0.291 | 1.04 | 1.24 | 0.385 | -1.44 | 0.655 | 0.56 | 0.332 (inactive)
CCCCC(=C=CC[C@@H](O)c1ccc(CO)o1)CCO | -0.276 | -0.35 (inactive) | 0.0261 | -0.044 | 0.595 | -0.0845 | 0.24 | 1.17 | 0.29 | 0.119 | 1.05 | 0.0355 | -0.347 | -0.313 | 1.14 | 1.13 | 0.622 | 1.08 | 0.55 | -2.51 (inactive)
C=CCN1Cc2ccccc2[C@@H]2OC(c3ccc(OCCCO)cc3)=N[C@]2(CCS(=O)(=O)c2ccccc2)C1=O | -0.292 | 0.187 (inactive) | 0.233 | -0.0664 | 0.254 | 2.96 | 0.725 | 1.3 | 1.03 | 1.21 | 1.56 | 1.2 | 0.772 | 0.811 | 1.4 | 1.78 | 1.37 | 0.602 | 0.393 | -2.38 (inactive)
CC(C)(C)OC(=O)CC[C@]1(C(=O)NCCN2CCOCC2)COC(c2ccc(OCCCO)cc2)=N1 | 0.735 | 0.347 (inactive) | 0.199 | -0.0995 | 0.719 | 2.48 | 0.737 | 1.28 | -0.634 | 0.919 | 1.34 | 1.19 | 0.436 | 0.46 | 1.32 | 1.78 | -0.13 | 0.78 | 0.253 | 0.965 (inactive)
C=CCNC(=O)[C@H]1[C@@H]2C(=O)O[C@@H](c3ccccc3)[C@@H](c3ccccc3)N2[C@@H](c2ccc(OCCO)cc2)[C@]12C(=O)Nc1ccc(C#CCC(C(=O)OC)C(=O)OC)cc12 | 0.629 | 0.612 (inactive) | 0.116 | 0.0022 | 0.328 | 1.92 | 0.979 | 1.3 | 1.24 | 1.12 | 2.47 | 1.2 | 0.413 | 0.858 | 0.929 | 0.826 | -0.765 | 0.385 | 0.887 | -0.275 (inactive)
O=C1O[C@H](c2ccccc2)[C@H](c2ccccc2)N2[C@H]1[C@@H](C(=O)N1CCN(c3ncccn3)CC1)[C@]1(C(=O)Nc3ccc(C#CC4=CCCCC4)cc31)[C@H]2c1ccccc1OCCO | 0.28 | -0.0798 (inactive) | 0.503 | 0.123 | 0.491 | 1.88 | 1.19 | 1.28 | 0.646 | 1.16 | 1.5 | 1.18 | 0.543 | 0.916 | 1.34 | 1.3 | -1.01 | 1.16 | 1.07 | -0.662 (inactive)
O=C(O)[C@@]1(CCS(=O)(=O)c2ccccc2)N=C(c2ccc(OCCCO)cc2)O[C@H]1c1ccccc1 | 0.978 | -0.83 (inactive) | 0.156 | -0.0331 | 0.864 | 2.21 | -0.334 | 1.2 | -0.765 | 0.766 | 2.65 | 0.23 | 0.264 | 0.993 | 0.265 | -0.761 | 0.175 | -0.387 | 0.763 | -1.56 (inactive)
C=CC1c2cc(O)c(OC)cc2CCN1Cc1cccc(OC(F)(F)F)c1 (stereo not given) | 0.971 | 0.625 (inactive) | -0.0596 | -0.16 | 0.893 | 3.33 | 0.754 | 0.909 | 0.44 | 0.462 | 1.33 | 0.167 | 0.408 | -0.36 | -0.0223 | -0.43 | -1.03 | -0.145 | 1.01 | 0.454 (inactive)
[N-]=[N+]=Nc1ccccc1C[C@]1(C(=O)NCC(O)CO)N=C(c2ccc(OCCCO)cc2)O[C@H]1c1ccccc1 (stereo not given in full) | 0.927 | 0.102 (inactive) | 0.298 | -0.14 | 0.629 | 2.83 | 0.132 | 1.09 | -1.5 | 0.197 | 1.91 | 1.03 | 0.0141 | 0.942 | 0.497 | -0.839 | 0.0609 | -0.492 | 0.606 | -1.78 (inactive)
O=C1O[C@H](c2ccccc2)[C@H](c2ccccc2)N2[C@H]1[C@@H](C(=O)NC[C@H](O)c1ccccc1)[C@]1(C(=O)Nc3ccc(C#CC4=CCCCC4)cc31)[C@H]2c1ccccc1OCCO | 0.395 | 0.0371 (inactive) | 0.0527 | -0.0614 | 0.343 | 1.32 | 0.522 | 1.32 | -0.0358 | 0.978 | 1.24 | 1.19 | 0.661 | 0.86 | 1.1 | 0.198 | -1.76 | 0.632 | 1.05 | -0.758 (inactive)
COCCCNC(=O)[C@@]1(Sc2ccc(C)cc2)CC(=O)N(Cc2ccccc2Cl)[C@@H]1c1ccc(CO)cc1 | 0.71 | -0.301 (inactive) | 0.132 | -0.14 | 0.718 | 1.35 | 0.203 | 1.1 | 0.649 | 0.629 | 0.225 | 1.12 | 0.215 | 0.833 | 1.35 | 1.24 | -0.689 | 1.13 | 0.966 | 1.14 (inactive)
CC(CO)N1C(=O)[C@@H]2C3C(=O)OCCC/C=C\[C@H]3OC23C=CCN(CCN2CCOCC2)C(=O)[C@@H]13 (stereo not given in full) | -0.424 | 0.286 (inactive) | -0.21 | -0.147 | 0.366 | -0.463 | -0.277 | 0.191 | -0.0493 | 0.272 | 0.537 | -0.624 | -0.181 | -1.1 | 0.205 | 0.186 | 1.08 | 0.376 | -0.169 | -0.523 (inactive)
C=CCN1C(=O)[C@]2(Cc3ccccc3)N=C(c3ccc(OCCCO)cc3)O[C@@H]2c2ccccc21 | -0.591 | -0.452 (inactive) | 0.143 | -0.0029 | 0.414 | 2.79 | -0.0869 | 1.3 | 0.997 | 0.911 | 3.16 | 1.2 | 0.145 | 0.548 | 1.37 | 1.56 | 1.59 | 0.816 | 0.663 | -6.95 (inactive)
NCCCCCNC(=O)[C@H]1C[C@H]2C(=O)N3CCC[C@H]3C(=O)N2[C@H]1c1ccc(O)cc1 | 0.851 | 1.56 (inactive) | 0.489 | -0.0024 | 0.445 | 0.676 | 0.0612 | 1.33 | 0.464 | 1.17 | 0.695 | 1.15 | 0.223 | 0.894 | 1.34 | 1.35 | -0.373 | 1.1 | 0.781 | -0.462 (inactive)
COc1cc(CO)cc(I)c1O[C@H]1C=C(C(=O)NCCO)C[C@@H](N(C(=O)c2cc3ccccc3oc2=O)C2CCCCCC2)[C@@H]1O | 0.179 | -0.161 (inactive) | 0.0084 | -0.0282 | -0.177 | -0.149 | 0.0826 | 0.0348 | 0.13 | 0.66 | 0.0786 | -0.832 | -0.314 | 0.138 | 0.625 | 1.32 | -1.79 | 0.803 | 0.972 | 0.93 (inactive)
OCCCC1=CC(C2CC2)N(Cc2cccc(OC(F)(F)F)c2)CC1 (stereo not given) | 0.485 | 0.438 (inactive) | -0.284 | -0.177 | 0.783 | 0.421 | 0.833 | -0.441 | -0.106 | -0.807 | -0.103 | -0.208 | 0.227 | -2.53 | -0.306 | -0.338 | 0.00271 | 0.32 | -0.0444 | 0.382 (inactive)
